Values joined by “and” are separate entries in the source; they are usually repeats but may differ in a detail not shown here. Identical values can stand only once. In all, about 5,500 compounds went through this assay and about 2,000 (36%) were called active. Roughly 18% stayed inconclusive and do not appear here. No stated cut-off is given here; in the data, active means normalized growth mostly below about 0.91 (no sharp cut-off); inconclusive means no clear call, values can overlap the other calls; inactive means mostly above about 0.92. Some of the results follow.
Test: chemical genetic growth profiling, strain panel (AID 1159580);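 further: tested at 20 µM; growth read once vehicle control cultures reached saturation at 30 °C; 1 = growth at the plate median or of vehicle wells; lower values mean less growth of the strain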
Conditions: S. cerevisiae deletion strains, growth OD

Measured: normalized growth

N[C@@H](Cc1ccc(N(CCCl)CCCl)cc1)C(=O)O
inactive: locus YAL013W, strain DEP1, hits give low values 0.988 | locus YAL021C, strain ccr4, hits give low values 0.985 | locus YAL026C, strain drs2, hits give low values 0.997 | locus YAL030W, strain snc1, hits give low values 0.991 | locus YBL061C, strain skt5, hits give low values 0.987 | locus YBR009C, strain hhf1, hits give low values 0.985 | locus YBR021W, strain FUR4, hits give low values 1.05 | locus YBR023C, strain chs3, hits give low values 0.978 | locus YBR171W, strain sec66, hits give low values 0.98 | locus YBR229C, strain ROT2, hits give low values 0.947 | locus YBR231C, strain swc5, hits give low values 0.994 | locus YBR279W, strain paf1, hits give low values 0.988 | locus YCL011C, strain gbp2, hits give low values 0.971 | locus YCL016C, strain dcc1, hits give low values 0.968 | locus YCL029C, strain bik1, hits give low values 0.972 | locus YCL061C, strain MRC1, hits give low values 0.972 | locus YCL069W, strain vba3, hits give low values 0.984 | locus YCR088W, strain abp1, hits give low values 0.986 | locus YDL005C, strain med2, hits give low values 0.995 | locus YDL035C, strain GPR1, hits give low values 0.986 | locus YDL040C, strain nat1, hits give low values 0.985 | locus YDL074C, strain BRE1, hits give low values 0.977 | locus YDL101C, strain DUN1, hits give low values 0.972 | locus YDL134C, strain PPH21, hits give low values 0.987 | locus YDL192W, strain arf1, hits give low values 0.973 | locus YDR001C, strain nth1, hits give low values 0.978 | locus YDR069C, strain doa4, hits give low values 0.996 | locus YDR101C, strain arx1, hits give low values 0.983 | locus YDR137W, strain rgp1, hits give low values 0.964 | locus YDR150W, strain NUM1, hits give low values 0.974 | locus YDR159W, strain sac3, hits give low values 1.01 | locus YDR162C, strain NBP2, hits give low values 0.974 | locus YDR195W, strain ref2 0.975 | locus YDR297W, strain sur2, hits give low values 0.998 | locus YDR318W, strain mcm21, hits give low values 0.984 | locus YDR334W, strain swr1, hits give low values 0.966 | locus YDR335W, strain msn5, hits give low values 0.995 | locus YDR388W, hits give low values 0.984 | locus YDR392W, strain spt3, hits give low values 0.879 | locus YDR502C, strain sam2, hits give low values 0.971 | locus YEL003W, strain gim4, hits give low values 0.996 | locus YEL037C, strain rad23, hits give low values 0.973 | locus YEL061C, strain CIN8 (second series), hits give low values 0.978 | locus YEL061C, strain CIN8, hits give low values 0.982 | locus YER015W, strain faa2, hits give low values 0.995 | locus YER016W, strain bim1, hits give low values 1 | locus YER110C, hits give low values 0.977 | locus YER111C, strain swi4, hits give low values 0.967 | locus YER155C, strain BEM2 (second series), hits give low values 0.991 | locus YER155C, strain BEM2, hits give low values 0.979 | locus YER167W, strain BCK2, hits give low values 0.982 | locus YFR010W, strain ubp6, hits give low values 0.985 | locus YGL078C, strain dbp3, hits give low values 0.986 | locus YGL086W, strain mad1, hits give low values 0.983 | locus YGL167C, strain pmr1, hits give low values 0.987 | locus YGL173C, strain kem1, hits give low values 0.994 | locus YGL227W, strain vid30, hits give low values 0.995 | locus YGL240W, strain doc1, hits give low values 1.02 | locus YGL248W, strain PDE1, hits give low values 0.972 | locus YGL253W, strain hxk2, hits give low values 0.982 | locus YGR078C, strain PAC10, hits give low values 0.986 | locus YGR135W, strain pre9, hits give low values 0.962 | locus YGR229C, strain SMI1, hits give low values 0.974 | locus YGR252W, strain gcn5, hits give low values 1.02 | locus YHR013C, strain ard1, hits give low values 0.932 | locus YHR027C, strain rpn1, hits give low values 0.983 | locus YHR030C, strain SLT2, hits give low values 0.989 and 1.02 | locus YHR079C, strain IRE1 (second series), hits give low values 0.982 | locus YHR079C, strain IRE1, hits give low values 1.03 | locus YHR094C, strain hxt1, hits give low values 0.971 | locus YHR129C, strain ARP1, hits give low values 0.998 | locus YHR142W, strain chs7, hits give low values 0.941 | locus YHR200W, strain rpn10, hits give low values 0.97 | locus YIL066C, strain RNR3, hits give low values 0.983 | locus YIL073C, strain SPO22, hits give low values 0.963 | locus YIL125W, strain kgd1, hits give low values 0.979 | locus YIR030C, strain dcg1, hits give low values 0.981 | locus YJL092W, strain hpr5, hits give low values 0.979 | locus YJL095W, strain BCK1 (second series), hits give low values 0.984 | locus YJL095W, strain BCK1, hits give low values 1 and 1.02 | locus YJL115W, strain asf1, hits give low values 0.981 | locus YJL129C, strain trk1, hits give low values 0.969 | locus YJL134W, strain LCB3, hits give low values 0.981 | locus YJL154C, strain vps35, hits give low values 0.978 | locus YJL164C, strain tpk1, hits give low values 0.949 | locus YJL166W, strain qcr8, hits give low values 0.952 | locus YJL168C, strain set2, hits give low values 0.981 | locus YJL187C, strain SWE1 (second series), hits give low values 0.98 | locus YJL187C, strain SWE1, hits give low values 0.984 | locus YJR043C, strain POL32, hits give low values 0.989 | locus YJR066W, strain TOR1, hits give low values 0.959
